Compound activity from PubChem.
This is a sample that favours compounds with a hit; in the whole collection about 12% have one here.
Pf growth 48h – inhibits P. falciparum growth in the first generation, 48 h. P. falciparum luciferase growth in erythrocytes, 48 h. Potency, µM (titrated, usually from 28.7 µM), inactives show at the top dose activity change, negative = inhibition, most hits filed as inhibitors. actives 5.9% (n = 310,000). AID 504832; also: % is scaled to controls: 0 for no effect and ±100 for the full control effect
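Firefly luciferase activity from engineered P. falciparum reports growth; inhibitors lower the luminescent signal. Cultures contained 2% hematocrit erythrocytes at 0.1% final parasitemia.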
AmpC inh detg – blocks E. coli AmpC beta-lactamase in detergent assay; AmpC hydrolysis of nitrocefin, absorbance 480 nm, 0.01% Triton; Potency, µM (doses to about 114 µM), for the others: at the highest dose activity change, negative = inhibition, hits mostly inhibitors; P00811; AID 485294; actives 0.041% (n = 370,000);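 also: 0% = no-compound wells and -100% = no-enzyme wells; nearly all actives have a fitted effect of over 25% in size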
Target sequence (P00811 whole entry, looked up): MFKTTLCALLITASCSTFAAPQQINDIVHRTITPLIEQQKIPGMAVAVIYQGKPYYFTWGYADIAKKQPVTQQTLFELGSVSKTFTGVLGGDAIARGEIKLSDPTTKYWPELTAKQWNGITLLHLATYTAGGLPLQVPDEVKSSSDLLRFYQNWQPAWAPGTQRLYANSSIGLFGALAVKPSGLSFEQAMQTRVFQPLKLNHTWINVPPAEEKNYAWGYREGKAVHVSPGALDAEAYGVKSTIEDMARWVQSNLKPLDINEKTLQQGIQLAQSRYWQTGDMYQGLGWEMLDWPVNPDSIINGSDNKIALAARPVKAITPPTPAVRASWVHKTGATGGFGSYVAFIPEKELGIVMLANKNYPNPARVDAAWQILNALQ
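AmpC (5.3 nM in the dispensed reagent) in 20 mM phosphate pH 7.0 with 0.01% (detergent screen) or 0.0001% Triton X-100 was preincubated with compounds for 15 min at room temperature. Nitrocefin was then added from an 800 uM solution, and hydrolysis was followed at 480 nm.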
SARS PLpro yeast – inhibitors of SARS-CoV papain-like protease in yeast; Potency, µM (doses to about 32.9 µM), without a hit: at the top dose activity, positive = growth rescue, most hits filed as activators; actives 0.19% (n = 330,000); S. cerevisiae expressing SARS-CoV PLpro, growth rescue; calls by dose curve; also: 0% is about no effect; nearly all actives have a fitted effect of over 55% in size
AmpC no deterg – blocks E. coli AmpC beta-lactamase in detergent-free assay. Potency, µM (series often up to 57.1 µM), for the others: at the highest dose activity change, negative = inhibition, actives largely listed as inhibitors. actives 0.52% (n = 330,000). P00811. AmpC nitrocefin hydrolysis, absorbance 480 nm, 0.0001% Triton;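 also: plate controls were no compound for no effect and no enzyme for full effect; nearly all actives have a fitted effect of over 20% in size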
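20 mM phosphate pH 7.0 + 0.01% (detergent screen) or 0.0001% Triton X-100; 5.3 nM AmpC reagent; cpd preinc 15 min RT; nitrocefin (800 uM stock) to start; A480 q20 s × 4 min; Activity was normalised to no-enzyme and no-compound control wells.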
Sm TGR inh – inhibitors of Schistosoma mansoni thioredoxin glutathione reductase; Q962Y6; purified TGR, DTNB reduction, TNB absorbance 405 nm; Potency, µM (doses to about 114 µM), inactives show top-dose activity change, negative = inhibition, hits mostly inhibitors; actives 3% (n = 360,000); AID 485364; also: % is scaled to controls: 0 for no effect and ±100 for the full control effect; nearly all actives have a fitted effect of over 60% in size
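TGR 20 nM + NADPH 100 uM (dispensed conc.), cpd preinc 15 min RT; start with NADPH (500 uM addition) then DTNB (15 mM addition). Kinetic TNB absorbance, 405 nm filter. Four-parameter Hill fit across titration.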
Pf growth 96h – P. falciparum growth inhibition at 96 hours; P. falciparum luciferase reporter growth, 96 h; actives 6.9% (n = 320,000); Potency, µM (doses to about 28.7 µM), inactives show top-dose activity change, negative = inhibition, most hits filed as inhibitors; also: % is scaled to controls: 0 for no effect and ±100 for the full control effect
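Cell-based qHTS: luciferase-tagged P. falciparum in erythrocytes (2% hematocrit, 0.05% parasitemia final) incubated with compounds for 96 hours, 37 C, 5% CO2; luciferase detection reagent then added and luminescence measured.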
* = called active by the depositor; ? = inconclusive; / = no result given; [ ] = another dose, or the depositor's remark. Unless noted, calls follow the shape of the dose curve; as a rule, active = well fitted curve in the direction sought with a large enough effect; inconclusive = small, poorly fitted or top-dose-only effect, or another doubt; inactive = no such curve, though single readings can be large; an effect the other way counts as inactive or inconclusive. Potency is read from the fitted curve at half-maximal effect.

SMILES	Pf growth 48h	AmpC inh detg	SARS PLpro yeast	AmpC no deterg	Sm TGR inh	Pf growth 96h
O=C(Nc1ccc(NC(=O)c2ccccc2F)cn1)c1ccco1	75%	-7%	-7%	-21%	11%	17%
CCOC(=O)/C=C/C(=O)Nc1cc(S(=O)(=O)Nc2ccc(OC)cc2)ccc1N1CCOCC1	?	-9%	1%	-9%	32µM*	?
Cc1ccccc1Cn1c2ccccc2c2cnn(CC(=O)NC3CCC(C)CC3)c(=O)c21 (centres undefined)	/	8%	/	/	-10%	/
C/C(=N\NC(=S)Nc1cccc(C)c1)c1cc2ccccc2o1	?	2%	0%	1%[2.29 µM]	6%	8.3µM*
CCOc1cccc(C(=O)NC(=S)Nc2cccnc2)c1	39%	?	4%	-28%	45µM*	2.6µM*
COCc1cc(C)nc(SCC(=O)NCc2ccco2)c1C#N	3%	?	26%	-10%	3%	9.3µM*
O=[N+]([O-])c1ccc(CSc2nc3ncc(Br)cc3[nH]2)cc1	?	2%	1%	-21%	-3%	0%
O=C(c1ccco1)N1CCN(c2ccnc3cc(Cl)ccc23)CC1	?	-4%	0%	24%	/	16%
O=C1Nc2ccc(Cl)cc2C(c2ccccc2Cl)=NC1O (centres undefined)	2%	/	/	/	/	68%
CS(=O)(=O)Nc1ccc(C(=O)Nc2ccccc2-c2ccccc2)cc1	?	-11%	12%	-21%	2%	12µM*
O=C(Nc1cc(=O)[nH]c2nc(-c3ccc(Cl)cc3)nn12)c1ccccc1	0.59µM*	7%	1%	-29%	0%	0.33µM*
COc1ccccc1C(=O)N/C(=C\c1cn(C)c2ccccc12)C(=O)NCCCn1ccnc1	?	1%	-4%	46%	?	?
COc1cc(CC(NC(C)=O)C(=O)NC2CCN(C(=O)C3CC3)CC2)cc(OC)c1 (centres undefined)	6%	5%	0%	-6%	/	62%
Nc1cc(=O)[nH]c(SCC(=O)Nc2cc(S(=O)(=O)N3CCOCC3)ccc2Cl)n1	0%	17%	2%	25%	4%	-3%
O=C(Nc1ccc2nccnc2c1)Nc1ccccc1Cl	8.3µM*	4%	1%	-15%	6%	?
CCN1CCN(Cc2nc3c(c(=O)n(C)c(=O)n3C)n2CCc2ccccc2)CC1	4%	0%	6%	-15%	-25%	12µM*
COCC(=O)N1CCC(Oc2ccc(C(=O)N3C[C@@H](C)O[C@@H](C)C3)cc2)CC1	-3%	-8%	-6%	-1%	40µM*	?
CCOc1ccc(C(O)(c2ccccc2)C(CN2CCCC2)c2ccccc2)cc1 (centres undefined)	12µM*	-2%	-2%	0%	2%	121%
O=S1(=O)C=C(Sc2nc3cc(Cl)ccc3o2)c2ccccc21	?	-1%	-19%	-35%	1.6µM*	19%
CCOC(=O)N/N=C(C)/C=C/c1ccccc1	0%	-15%	-4%	-11%	6%	?
COC(=O)CN1C(=O)N/C(=C/c2ccccc2OC)C1=O	-6%	-8%	-1%	-1%	-5%	20%
COc1cc(-c2cc(C(=O)Nc3ccc(N4CCOCC4)cc3)c3ccccc3n2)cc(OC)c1OC	10µM*	-3%	0%	118%	-1%	5.9µM*
CN(CC1CCN(CCc2cccc(C(F)(F)F)c2)CC1)C(=O)c1ccccc1	5%	-12%	13%	42%	-32%	?
O=C(CN1CCN(C(=O)c2ccco2)CC1)Nc1ccccc1	9%	-7%	3%	-4%	-6%	30%
O=C(C1=C[C@H](c2ccccc2)C[C@H](OCCCCO)O1)N1CCN(Cc2ccccc2)CC1	?	7%	0%	142%	0%	?
SMILES	Pf growth 48h	AmpC inh detg	SARS PLpro yeast	AmpC no deterg	Sm TGR inh	Pf growth 96h
C#CCOCCOCCOCCNc1nc(N2CCN(C(=O)CCCCCCCCCCNC(=O)[C@H](CCCCN)n3cc(C)nn3)CC2)nc(N2CCN(C(=O)CCCCCCCCCCNC(=O)[C@H](CCCN=C(N)N)n3cc(C[C@@H](C)CC)nn3)CC2)n1	1.9µM*	1%	-13%	333%	-27%	1.5µM*
CC(C)c1ccc(N2C(=O)NC(=O)/C(=C\C=C\c3ccco3)C2=O)cc1	12%	?	3%	?	?	-39%
O=C(Oc1cc(=O)oc2c1c(=O)n1c3c(cccc23)CC1)c1ccc(F)cc1	11%	?	1%	-10%	25µM*	-27%
O=C(N=C1SC2CS(=O)(=O)CC2N1Cc1ccccc1Cl)C1CCCO1 (centres undefined)	6%	1%	7%	-1%	6%	28%
CCn1c(SCc2ccc(F)cc2)nnc1C1CCN(S(=O)(=O)c2ccc(OC)cc2)CC1	12µM*	0%	-5%	94%	-8%	8.3µM*
COc1ccc(C2=NOC(C(=O)Nc3ccc(C)cc3)C2)cc1OC (centres undefined)	/	8%	-5%	0%	2%	-3%
Cc1cc(C)n(-c2nc3ccccc3c(=O)n2OCC(=O)Nc2c(C)cccc2C)n1	?	?	-3%	2%	-17%	13µM*
CCOC(=O)C1=C(CN2CCN(CC)CC2)NC(=O)NC1c1ccc(Cl)cc1 (centres undefined)	/	2%	/	/	3%	/
Cc1ccc2nc3c(c(Nc4cccc(O)c4)c2c1)CCC3	5.2µM*	-2%	-2%	-48%	1%	22%
N#C/C(=C/c1ccc(N2CCCCC2)o1)C(=O)Nc1ccc(Cl)cc1	87%	0%	5%	-28%	?	64%
Cc1ccc(C2NC(=O)NC3=C2CCc2ccccc23)cc1 (centres undefined)	117%	?	-14%	-14%	40µM*	4%
O=C(Cc1nc2ccccc2[nH]1)c1cccc([N+](=O)[O-])c1	12µM*	4%	-2%	-36%	-18%	?
CCn1c(=O)c2cc(C(=O)N(CC(C)C)CC(C)C)sc2c2ccccc21	/	-6%	/	/	10%	/
